Assay results as given in PubChem BioAssay AID720597 (Broad Institute, 2013).
Potency and affinity values are given separately.

These compounds were tested against NAD-dependent protein deacylase sirtuin-5, mitochondrial (Homo sapiens) (UniProt Q9NXA8) (assay: blockers of sirtuin-5 peptide desuccinylation – biochemical, fluorescence imaging, cherry-pick, set 6, dose response (AID 720597;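 note: lower AMC signal can also come from blocking the trypsin step; 0% = median of neutral control wells and -100% = median of positive control wells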)). Conditions: Purified SirT5, succinyl-peptide-AMC/trypsin fluorescence; series mostly up to 15 µM; activity change, negative = inhibition: at the top concentration;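 active = fitted half-maximal dose no more than twice the top valid tested dose, for compounds that lower signal; inconclusive = fit invalid, or curve flat with activity between -70 and -30; inactive = potency past limit, curve flat within ±30, or signal increasing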.
Sequence of NAD-dependent protein deacylase sirtuin-5, mitochondrial (Homo sapiens) (Q9NXA8 whole entry, looked up): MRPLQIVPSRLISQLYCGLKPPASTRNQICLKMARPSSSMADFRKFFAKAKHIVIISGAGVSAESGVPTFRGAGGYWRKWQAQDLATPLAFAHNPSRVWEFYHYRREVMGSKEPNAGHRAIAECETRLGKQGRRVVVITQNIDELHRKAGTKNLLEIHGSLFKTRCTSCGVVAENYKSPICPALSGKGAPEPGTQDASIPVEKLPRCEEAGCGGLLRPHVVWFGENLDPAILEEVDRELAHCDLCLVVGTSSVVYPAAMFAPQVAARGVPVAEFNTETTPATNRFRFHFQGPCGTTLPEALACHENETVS

Activity change, negative = inhibition, inactive:
CN(C)C(=O)c1ccc(-c2ccc([C@H]3[C@H](CO)N4CCCCN(CCC(F)(F)F)C[C@@H]34)cc2)cc1 -22.6%
COc1ccc(CN(C)C[C@@H]2Oc3ccc(NC(=O)CCC(F)(F)F)cc3C(=O)N([C@H](C)CO)C[C@H]2C)cc1 0.69%
C[C@@H]1CN([C@H](C)CO)C(=O)c2c(c3ccccc3n2C)-c2ccccc2CO[C@@H]1CN(C)S(=O)(=O)c1ccc(C(F)(F)F)cc1 5.77%
Cc1ccccc1S(=O)(=O)N(C)C[C@H]1OCc2ccccc2-c2c(n(C)c3ccccc23)C(=O)N([C@@H](C)CO)C[C@@H]1C 2.1%
COc1ccccc1-c1ccc2c(c1)O[C@@H](CN(C)S(=O)(=O)c1ccccc1)[C@H](C)CN([C@@H](C)CO)S2(=O)=O -12%
O=C(c1cccnc1)N1CCCCN2[C@H](CO)[C@@H](c3ccc(C#Cc4ccccn4)cc3)[C@@H]2C1 -14.5%
C[C@H]1CN([C@@H](C)CO)C(=O)c2cc(C#CCN(C)C)cnc2O[C@H]1CN(C)S(=O)(=O)c1ccccc1 -12.4%
C[C@@H]1CN([C@H](C)CO)C(=O)c2cc(NS(=O)(=O)c3ccc(Cl)cc3)ccc2O[C@@H](C)CCCCO[C@@H]1CN(C)Cc1ccc2c(c1)OCO2 -15.4%
CC(C)CC#Cc1cnc2c(c1)C(=O)N([C@H](C)CO)C[C@H](C)[C@H](CN(C)CC1CCOCC1)O2 -7.96%
Cc1cccc(-c2ccc([C@@H]3[C@@H](CO)N4CCCCN(S(=O)(=O)c5ccccc5F)C[C@H]34)cc2)c1 -19.2%
Cc1ccc(S(=O)(=O)Nc2ccc3c(c2)C(=O)N([C@H](C)CO)C[C@@H](C)[C@@H](CN(C)Cc2ccc(C(F)(F)F)cc2)OCCCC[C@H](C)O3)cc1 -3.28%
COc1ccc(S(=O)(=O)N(C)C[C@@H]2OCCCC[C@H](C)Oc3ccc(NS(=O)(=O)c4ccc(C)cc4)cc3C(=O)N([C@@H](C)CO)C[C@@H]2C)cc1 -30.9%
C[C@H]1CN([C@@H](C)CO)S(=O)(=O)c2ccc(C#Cc3ccc(F)cc3)cc2O[C@@H]1CN(C)S(=O)(=O)c1ccc(F)cc1 -5.82%
C[C@@H]1CN([C@@H](C)CO)C(=O)c2cc(NS(=O)(=O)c3ccc(Cl)cc3)ccc2O[C@@H](C)CCCCO[C@@H]1CN(C)Cc1ccc(C(F)(F)F)cc1 3.58%
C[C@H]1CN([C@@H](C)CO)S(=O)(=O)c2ccc(/C=C/c3ccccc3)cc2O[C@@H]1CN(C)C(=O)NC1CCCCC1 15.3%
C[C@@H]1CCCCO[C@@H](CN(C)CC2CCCCC2)[C@H](C)CN([C@H](C)CO)C(=O)c2cc(NC(=O)CCCCCC(=O)Nc3ccccc3N)ccc2O1 -23.9% [at 16 µM]
Cc1noc(C)c1S(=O)(=O)Nc1ccc2c(c1)CC(=O)N([C@H](C)CO)C[C@H](C)[C@@H](CN(C)Cc1ccc(C(=O)O)cc1)O2 -11.7%
C[C@H]1CN([C@@H](C)CO)C(=O)c2c(c3ccccc3n2C)-c2ccccc2CO[C@H]1CN(C)S(=O)(=O)c1ccc(F)cc1 -7.94%
C[C@@H]1CN([C@H](C)CO)S(=O)(=O)c2ccc(C#Cc3ccccn3)cc2O[C@@H]1CN(C)Cc1cccc(F)c1 -5.39%
C[C@H](NC(=O)[C@@H]1[C@@H](CO)[C@@H]2Cn3c(cccc3=O)[C@H]1N2Cc1ccccc1)c1ccccc1 1.09%
CCCC#Cc1ccc2c(c1)O[C@@H](CN(C)C(=O)c1ccccc1F)[C@@H](C)CN([C@H](C)CO)S2(=O)=O 17.7%
COCCNC(=O)c1cc2c(c(-c3cccc(-c4cccc(F)c4)c3)n1)[C@@H](CCO)N([S@](=O)C(C)(C)C)C2 -11.9% [at 13.5 µM]
C[C@@H]1CN([C@@H](C)CO)C(=O)c2cc(NS(=O)(=O)c3ccccc3)ccc2O[C@@H](C)CCCCO[C@H]1CN(C)S(=O)(=O)c1ccc(Cl)cc1 -18.9%
Cc1ccc(S(=O)(=O)N[C@H]2CC[C@@H](CCn3cc(C(C)C)nn3)O[C@H]2CO)cc1 -10.1%
Cc1ccc(S(=O)(=O)N(C)C[C@H]2OCCCC[C@@H](C)Oc3ccc(NS(=O)(=O)c4ccccc4)cc3C(=O)N([C@@H](C)CO)C[C@H]2C)cc1 -23.3%
C[C@@H]1CN([C@@H](C)CO)S(=O)(=O)c2ccc(C3=CCCCC3)cc2O[C@@H]1CN(C)C(=O)Cc1ccccc1 -17.8%
C[C@@H]1CN([C@@H](C)CO)C(=O)Cc2cc(NS(=O)(=O)c3ccc(Cl)cc3)ccc2O[C@H]1CN(C)Cc1ccc(Cl)c(Cl)c1 5.95%
COc1cccc(S(=O)(=O)N(C)C[C@@H]2Oc3cc(C4=CCCCC4)ccc3S(=O)(=O)N([C@@H](C)CO)C[C@H]2C)c1 -19.3%
C[C@@H]1CN([C@@H](C)CO)S(=O)(=O)c2ccc(/C=C/c3ccccc3)cc2O[C@H]1CN(C)C(=O)NC1CCCCC1 22.6%
O=C(CCN1CCCCC1)N[C@@H]1CC[C@H](CC(=O)N2CCC(Cc3ccccc3)CC2)O[C@H]1CO -2.36%
COc1ccc(C#Cc2ccc([C@H]3[C@H]4CN(C(=O)c5cccnc5)CC(=O)N4[C@H]3CO)cc2)cc1 -7.27%
COc1ccc(NC(=O)N(C)C[C@@H]2OCc3ccccc3-c3c(n(C)c4ccccc34)C(=O)N([C@@H](C)CO)C[C@@H]2C)cc1 2.24%
C[C@@H]1CN([C@H](C)CO)C(=O)Cc2cc(NS(=O)(=O)c3ccccc3)ccc2O[C@H]1CN(C)Cc1ccc(Cl)c(Cl)c1 -4.25%
C[C@@H]1CN([C@@H](C)CO)S(=O)(=O)c2ccc(C#Cc3ccc(F)cc3)cc2O[C@H]1CN(C)C(=O)NC1CCCCC1 2.16%
CC(C)OC(=O)N(C)C[C@@H]1OCc2cn(nn2)CCCC(=O)N([C@H](C)CO)C[C@H]1C -7.79%
CO[C@H]1CN(C)C(=O)c2cc(NC(=O)c3ccccc3F)ccc2OC[C@@H](C)NC[C@@H]1C 0.898%
Cc1ccc(S(=O)(=O)N(C)C[C@H]2Oc3ncc(-c4ccncc4)cc3C(=O)N([C@@H](C)CO)C[C@@H]2C)cc1 -4.75%
Cc1noc(C)c1S(=O)(=O)Nc1ccc2c(c1)C(=O)N([C@H](C)CO)C[C@@H](C)[C@@H](CN(C)Cc1ccc(C(F)(F)F)cc1)OCCCC[C@@H](C)O2 2.73%
O=C(NCC[C@@H]1CC[C@H](NC(=O)C2CC2)[C@@H](CO)O1)c1cc(Cl)cc(Cl)c1 -6.62%
C[C@@H]1CCCCO[C@@H](CN(C)Cc2ccc(C(F)(F)F)cc2)[C@H](C)CN([C@H](C)CO)C(=O)c2cc(NS(=O)(=O)c3ccccc3)ccc2O1 -0.747%
